TDP1 cell CPT: DT40-hTDP1 cell growth loss with CPT; chicken DT40 Tdp1-/-;hTDP1 cells + 20 nM CPT, ATP luminescence, 48 h; Potency, µM (top dose mostly 46.2 µM), hits mostly inhibitors; actives 12% (n = 420,000); AID 686979; also: nearly all actives have a fitted effect of over 55% in size
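Cell growth measured by CellTiter-Glo luminescence after a minimum 48 h, 37 C compound exposure with 20 nM CPT in Tdp1-knockout DT40 cells stably expressing hTDP1, seeded 400/well; qHTS titration format.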
12-LOX inh: blocks human arachidonate 12S-lipoxygenase | P18054 | purified 12hLO, xylenol orange hydroperoxide absorbance | Potency, µM (doses to about 108 µM), hits mostly inhibitors | actives 1.1% (n = 580,000)
Target sequence (P18054 whole entry, looked up): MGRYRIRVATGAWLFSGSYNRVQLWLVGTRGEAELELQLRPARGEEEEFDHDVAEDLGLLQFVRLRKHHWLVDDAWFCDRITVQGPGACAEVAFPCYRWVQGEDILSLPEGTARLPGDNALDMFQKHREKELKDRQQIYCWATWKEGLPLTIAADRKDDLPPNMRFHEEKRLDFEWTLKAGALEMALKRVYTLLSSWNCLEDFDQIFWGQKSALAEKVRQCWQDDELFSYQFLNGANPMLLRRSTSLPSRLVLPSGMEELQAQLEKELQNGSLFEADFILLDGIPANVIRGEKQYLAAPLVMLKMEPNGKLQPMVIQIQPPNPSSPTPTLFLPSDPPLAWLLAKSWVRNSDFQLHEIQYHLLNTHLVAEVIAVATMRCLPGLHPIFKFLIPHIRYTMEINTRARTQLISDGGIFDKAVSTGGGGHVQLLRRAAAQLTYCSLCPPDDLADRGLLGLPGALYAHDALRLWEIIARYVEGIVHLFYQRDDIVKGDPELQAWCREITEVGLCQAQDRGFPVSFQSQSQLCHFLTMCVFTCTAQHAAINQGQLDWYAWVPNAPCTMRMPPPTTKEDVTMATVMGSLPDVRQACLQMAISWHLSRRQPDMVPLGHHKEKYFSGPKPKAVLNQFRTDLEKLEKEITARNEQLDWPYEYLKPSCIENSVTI
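Hydroperoxide product was detected by ferrous iron/xylenol orange as the 573 to 405 nm absorbance ratio. Arachidonic acid at 40 uM (final) was turned over for 30 min at room temperature by 150 nM human 12hLO, pH 7.0 Hepes buffer, after 15 min compound preincubation.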
TDP1 cell noCPT: qHTS for Inhibitors of human tyrosyl-DNA phosphodiesterase 1 (TDP1): qHTS in cells in absence of CPT | Potency, µM (top dose mostly 46.2 µM), hits mostly inhibitors | actives 15% (n = 420,000) | DT40 Tdp1-/- hTDP1 cells, no CPT, ATP luminescence, 48 h; also: nearly all actives have a fitted effect of over 55% in size
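Chicken DT40 Tdp1-/- cells complemented with human TDP1, screened without camptothecin (DMSO vehicle only), 400 cells/well. Compounds pin-transferred, cells incubated at 37 °C for at least 48 hr. Growth read as ATP-dependent luminescence (CellTiter-Glo, 30 min at RT).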
RORg inh: ROR gamma (mouse) transcription inhibition. Drosophila S2 Gal4-RORgamma UAS-luciferase reporter, 20 h. P51450. Potency, µM (titrated, usually from 53.6 µM), usual class: inhibitors. AID 2551. actives 5.4% (n = 310,000); also: nearly all actives have a fitted effect of over 60% in size
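Luminescence from a UAS-regulated Photinus luciferase reporter in stably transfected Drosophila Schneider cells is measured; decreased signal marks ROR gamma inhibition. Fusion expression is induced by 700 uM copper sulfate for 20 hr.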
VP16 counter: counter-screen for ROR gamma inhibitors: Gal4-VP16 reporter. Drosophila S2 Gal4-VP16 UAS-luciferase, luminescence, 20 h. Potency, µM (top dose mostly 53.6 µM), actives largely listed as inhibitors. actives 3.5% (n = 310,000). AID 2546;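 also: Gal4-VP16 expression switched on by copper sulfate through the metallothionein promoter; nearly all actives have a fitted effect of over 50% in size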
ELG1 repair inh: blocks ELG1-dependent DNA repair in HEK293T cells. actives 2.3% (n = 330,000). HEK293T ELG1-luciferase reporter, luminescence, 16 h; DNA damage induced by 5-fluorouridine. Potency, µM (doses to about 46.1 µM), usual class: inhibitors. AID 504467; also: nearly all actives have a fitted effect of over 55% in size
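Reporter activity after DNA damage by 5-fluorouridine is monitored. Compound-treated cells incubate 16 hr at 37 °C, then ONE-Glo is added for 30 min before luminescence reading.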
Numbers stand for hits; i = inactive; ? = inconclusive; nt = no result given; [ ] = dose if it differs, or a comment. This is a sample that favours compounds with a hit; in the whole collection about 15% have one here. Calls follow the shape of the dose curve; as a rule, active = well fitted curve in the direction sought with a large enough effect; inconclusive = small, poorly fitted or top-dose-only effect, or another doubt; inactive = no such curve, though single readings can be large; an effect the other way counts as inactive or inconclusive.

SMILES	TDP1 cell CPT	12-LOX inh	TDP1 cell noCPT	RORg inh	VP16 counter	ELG1 repair inh
COc1ccc(-c2nc(CSCC(=O)NCC(OC)OC)c(C)o2)cc1OC	nt	i	nt	nt	nt	nt
CCC(C)c1ccc(NC(=O)CC(C)C)cc1 (stereo not given)	nt	i	nt	nt	nt	nt
COc1ccc(-c2nnc(SCC(=O)NCCc3ccc(OC)c(OC)c3)nc2-c2ccc(OC)cc2)cc1	18.4µM	i	18.4µM	nt	nt	nt
CC(=O)N1c2ccc(S(=O)(=O)NCC3CCC(C(=O)Nc4ccc(C)c(C)c4)CC3)cc2CC1C (stereo not given)	16µM	i	23µM	nt	nt	nt
COc1cc(=O)oc(-c2ccccc2)c1C(C)=O	i	i	i	nt	nt	nt
CCOc1ccc2[nH]c3c(NCCN(CC)CC)ncnc3c2c1	i	i	i	i	i	?
COc1ccc(NC(=S)NCCC2=CCCCC2)cc1OC	?	?	?	2.5µM	13µM	?
CC(C)N1CCOC[C@H]1c1ncc(-c2ccc(OC(F)(F)F)cc2)[nH]1	nt	i	nt	nt	nt	nt
COc1ccc(/C=N/NC(=O)c2ccc(N(C)S(=O)(=O)c3ccccc3)cc2)c(OC)c1	i	i	?	10µM	i	i
Cc1cc(CNC(=O)Cn2cc([N+](=O)[O-])cn2)c2ccccc2n1	?	i	?	i	i	i
CCC(=O)N1CCc2cc(CNS(=O)(=O)c3c(C)cc(C)cc3C)ccc21	?	?	21µM	nt	nt	nt
Cn1cccc1-c1cc(C(=O)N/N=C/c2ccccc2Cl)[nH]n1	i	i	i	i	?	?
CCOC(=O)N1CCC(NC(=O)C(C)n2nc(C)c3sc4ccccc4c3c2=O)CC1 (stereo not given)	nt	i	nt	nt	nt	nt
COc1ccc(NC(=O)CN2C(=O)C(=O)c3ccccc32)c(OC)c1	4.1µM	i	6.5µM	nt	nt	nt
CCCNC(=O)NC(=O)CSc1nc(NC2CC2)c2ccccc2n1	nt	i	nt	nt	nt	nt
Cc1ccccc1OCC(=O)Nc1ccc2nc(SCC(=O)N(C)c3ccccc3)sc2c1	18µM	i	10µM	nt	nt	nt
COc1ccc(S(=O)(=O)N2CCCCC2)cc1NC(=O)c1cccc(S(=O)(=O)N2CCOCC2)c1	?	i	?	nt	nt	nt
Cc1[nH]c(=S)c(C#N)c(C)c1C(=O)Nc1ccccc1	i	25µM	i	i	i	i
CC(C)CC(c1nnnn1C(C)(C)C)N1CCN(Cc2ccccc2)CC1 (stereo not given)	i	10µM	?	i	i	i
CC(C)C(=O)Nc1ccc(S(=O)(=O)N2CCC(c3nc4ccccc4[nH]3)CC2)cc1	?	i	21µM	nt	nt	5.8µM
O=c1c2ccc([N+](=O)[O-])cc2ncn1CCOc1ccccc1	?	i	?	i	i[10 µM]	?
CN1C(=O)/C(=C/c2ccc(OCc3cccc(F)c3)cc2)NC1=S	i	i	i	7.1µM	?	i
Cc1ccc(Cl)cc1N1CCN(C(=O)c2ccc3c(c2)N(Cc2ccccc2)CCS3)CC1	16µM	i	23µM	nt	nt	nt
COc1ccc(C(=O)CC(C#N)c2ccc3c(c2)OCO3)cc1OC (stereo not given)	?	?	21µM	nt	nt	nt
Oc1ccc(N=Nc2ccccc2)o1	5.8µM	i	13µM	?	16µM	i
SMILES	TDP1 cell CPT	12-LOX inh	TDP1 cell noCPT	RORg inh	VP16 counter	ELG1 repair inh
COc1ccc(S(=O)(=O)c2c(C)c(NS(=O)(=O)c3ccccc3)cc(C)c2O)cc1	?	i	?	i	i	?
COc1ccc(-c2cc(C(F)(F)F)nc(SCC(=O)N(C)Cc3ccccc3)n2)cc1	23µM	i	?	nt	nt	nt
Cc1nn(C)c(C)c1NS(=O)(=O)c1ccc(N2CCCC2=O)cc1	18µM	i	16µM	?	?	?
Cc1ccc(C2(CCNCc3ccc(N(C)C)cc3)CCOC(C(C)C)C2)cc1 (stereo not given)	?	?	i	?	i	?
O=c1c(Cl)c(N2CCN(c3ccc(F)cc3)CC2)cnn1C12CC3CC(CC(C3)C1)C2	?	i	?	i	i	i
CCOC(=O)N1CCN(c2ncnc3scc(-c4ccc(Cl)cc4)c23)CC1	18µM	nt	?	i	i	?
Cc1c(C(=O)NCc2cccnc2)sc2nc(-c3ccc(F)cc3)cn12	?	i	13µM	i	?	?
COc1ccc(OC)c(C2C=C(c3ccc(Cl)cc3OC(F)F)Nc3nnnn32)c1 (stereo not given)	nt	i	nt	nt	nt	nt
C[C@@H]1CC=C[C@@H]2[C@H]1C(=O)N(Cc1ccccc1)[C@H]2c1cccc(Br)c1	?	?	?	i	i	i
C[C@@H]1CN([C@@H](C)CO)C(=O)c2cc(C#Cc3cccc(F)c3)cnc2O[C@@H]1CN(C)CC1CCOCC1	16µM	i	?	nt	nt	nt
CCCN(CCOC)Cc1ccc(C#N)cc1	nt	i	nt	nt	nt	nt
CCOC(=O)c1c(C)oc2nc(C)nc(NCC3CCN(Cc4cc(C)ccc4C)CC3)c12	i	i	i	nt	nt	nt
O=C(Cc1cccs1)Nc1nnc(Cc2ccccc2)s1	?	44.7µM	?	?	i	i
CCOC(=O)c1cc2c(nc1N)CC(C)(C)OC2	i	i	i	?	i	?
C/C(=N\Nc1nc(C(C)(C)C)cs1)c1ccccc1	23.1µM	?	23.1µM	nt	nt	?
CCc1ccc(CNC(=O)c2nccnc2N)s1	nt	i	nt	nt	nt	nt
Cc1ccccc1OCC(=O)OC(C(=O)c1ccccc1)c1ccccc1 (stereo not given)	i	i	i	i	i	i
COc1ccc(S(=O)Cc2ccc(C(=O)NCc3cccc(OC)c3OC)o2)cc1 (stereo not given)	nt	i	nt	nt	nt	nt
Cc1ccc(-c2cnc(CCC(=O)NCC(CC(C)C)N3CCOCC3)o2)cc1C (stereo not given)	nt	i	nt	nt	nt	nt
O=C(NCc1cccc(F)c1)c1ccc(CS(=O)c2ccccc2Cl)o1 (stereo not given)	16µM	i	23µM	nt	nt	nt
CCn1c(CNC(C)c2ccc(Cl)c(Cl)c2)nc2cc(S(=O)(=O)N3CCOCC3)ccc21 (stereo not given)	nt	i	nt	nt	nt	nt
O=C(O)CC(c1ccncc1)c1c[nH]c2ccccc12 (stereo not given)	nt	3.5µM	nt	nt	nt	nt
Cc1ccc2nc(N/N=C/c3ccccc3C#N)nc(-c3ccccc3)c2c1	?	i	23.1µM	11.2µM	?	20.6µM
Cc1cc(C(=O)COc2ncnc3ccccc23)c(C)n1C(C)C	nt	i	nt	nt	nt	nt
CCCNC(=O)Cn1ncc2c3ccccc3n(CCC)c2c1=O	?	i	14.6µM	nt	nt	nt
Fc1ccc(C2=CC(c3cccs3)n3nnnc3N2)cc1 (stereo not given)	i	i	i	i	i	?
CCOC(=O)c1c(CSc2ccccc2)oc2cc(Br)c(O)c(CN(C)C)c12	16.4µM	i	?	i	i	i
Cc1cccnc1NC(=O)CN1C(=O)COc2ccc(Cl)cc21	i	12.6µM	i	i	i	i
O=C(NCCN1Cc2ccccc2OC(c2ccsc2)C1)c1cncs1 (stereo not given)	i[9.04 µM]	i	i	nt	nt	nt

Screening data (PubChem BioAssay)
